According to ChEMBL document CHEMBL1961873, “Compounds: GSK PKIS; Assays: Nanosyn kinase panel” (2012):

How the values were obtained:
[1] = target: MAP/microtubule affinity-regulating kinase 3 (Homo sapiens) (UniProt P27448); details: at 1 µM;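 note: reported values are averaged percent inhibition of MARK3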
[2] = target: T1, MAP/microtubule affinity-regulating kinase 4 (Homo sapiens) (UniProt Q96L34); details: at 0.1 µM
T1 sequence (whole entry): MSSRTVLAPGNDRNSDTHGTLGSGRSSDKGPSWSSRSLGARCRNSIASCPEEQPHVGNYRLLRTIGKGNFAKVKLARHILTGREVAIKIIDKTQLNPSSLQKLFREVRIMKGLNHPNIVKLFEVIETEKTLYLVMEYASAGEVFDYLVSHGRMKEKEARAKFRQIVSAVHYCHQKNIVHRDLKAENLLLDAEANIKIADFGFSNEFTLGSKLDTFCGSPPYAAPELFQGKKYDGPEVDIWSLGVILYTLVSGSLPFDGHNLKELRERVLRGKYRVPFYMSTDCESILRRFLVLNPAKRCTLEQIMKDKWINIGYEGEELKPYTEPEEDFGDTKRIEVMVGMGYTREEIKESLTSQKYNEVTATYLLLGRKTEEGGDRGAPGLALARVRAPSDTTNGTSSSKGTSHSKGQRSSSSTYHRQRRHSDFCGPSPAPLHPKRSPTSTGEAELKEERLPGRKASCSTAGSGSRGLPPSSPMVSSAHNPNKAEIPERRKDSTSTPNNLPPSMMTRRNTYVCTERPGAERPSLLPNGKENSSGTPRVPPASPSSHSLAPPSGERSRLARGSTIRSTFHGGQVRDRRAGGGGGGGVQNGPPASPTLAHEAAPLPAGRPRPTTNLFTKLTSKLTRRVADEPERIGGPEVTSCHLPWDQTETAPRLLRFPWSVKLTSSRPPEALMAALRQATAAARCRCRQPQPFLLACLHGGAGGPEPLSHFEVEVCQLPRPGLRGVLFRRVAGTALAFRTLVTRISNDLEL

[3] = target: T1, MAP/microtubule affinity-regulating kinase 4 (Homo sapiens); details: at 1 µM
[4] = target: Maternal embryonic leucine zipper kinase (Homo sapiens) (UniProt Q14680); details: at 0.1 µM
[5] = target: Maternal embryonic leucine zipper kinase (Homo sapiens) (UniProt Q14680); details: at 1 µM
[6] = target: MAP kinase-interacting serine/threonine-protein kinase 1 (Homo sapiens) (UniProt Q9BUB5); details: at 0.1 µM
[7] = target: MAP kinase-interacting serine/threonine-protein kinase 1 (Homo sapiens) (UniProt Q9BUB5); details: at 1 µM
[8] = target: MAP kinase-interacting serine/threonine-protein kinase 2 (Homo sapiens) (UniProt Q9HBH9); details: at 0.1 µM
[9] = target: MAP kinase-interacting serine/threonine-protein kinase 2 (Homo sapiens) (UniProt Q9HBH9); details: at 1 µM
[10] = target: Serine/threonine-protein kinase MARK2 (Homo sapiens) (UniProt Q7KZI7); details: at 0.1 µM
[11] = target: Serine/threonine-protein kinase MARK2 (Homo sapiens) (UniProt Q7KZI7); details: at 1 µM
[12] = target: PAS domain-containing serine/threonine-protein kinase (Homo sapiens) (UniProt Q96RG2); details: at 0.1 µM
[13] = target: PAS domain-containing serine/threonine-protein kinase (Homo sapiens) (UniProt Q96RG2); details: at 1 µM
[14] = target: Phosphorylase b kinase gamma catalytic chain, skeletal muscle/heart isoform (Homo sapiens) (UniProt Q16816); details: at 0.1 µM
[15] = target: Phosphorylase b kinase gamma catalytic chain, skeletal muscle/heart isoform (Homo sapiens) (UniProt Q16816); details: at 1 µM
[16] = target: T2, Phosphorylase b kinase gamma catalytic chain, liver/testis isoform (Homo sapiens) (UniProt P15735); details: at 0.1 µM
T2 sequence (whole entry): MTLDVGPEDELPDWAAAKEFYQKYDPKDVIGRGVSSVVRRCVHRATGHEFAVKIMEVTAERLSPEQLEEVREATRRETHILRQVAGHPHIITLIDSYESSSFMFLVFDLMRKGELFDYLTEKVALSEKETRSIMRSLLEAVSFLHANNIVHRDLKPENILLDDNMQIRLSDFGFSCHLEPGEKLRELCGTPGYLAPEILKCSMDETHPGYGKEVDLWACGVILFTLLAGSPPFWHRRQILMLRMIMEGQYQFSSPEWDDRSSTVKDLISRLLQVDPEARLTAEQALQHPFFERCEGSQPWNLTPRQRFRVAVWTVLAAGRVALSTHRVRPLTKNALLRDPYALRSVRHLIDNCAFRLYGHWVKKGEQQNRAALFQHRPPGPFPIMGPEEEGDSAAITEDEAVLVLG

[17] = target: T2, Phosphorylase b kinase gamma catalytic chain, liver/testis isoform (Homo sapiens); details: at 1 µM
[18] = target: Serine/threonine-protein kinase pim-1 (Homo sapiens) (UniProt P11309); details: at 0.1 µM
[19] = target: Serine/threonine-protein kinase pim-1 (Homo sapiens) (UniProt P11309); details: at 1 µM
[20] = target: Serine/threonine-protein kinase pim-2 (Homo sapiens) (UniProt Q9P1W9); details: at 0.1 µM;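 note: reported value is the mean percent inhibition of PIM2, measured in the GSK PKIS kinase inhibitor set screen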
Serine/threonine-protein kinase pim-2 (Homo sapiens), sequence (Q9P1W9 whole entry, looked up): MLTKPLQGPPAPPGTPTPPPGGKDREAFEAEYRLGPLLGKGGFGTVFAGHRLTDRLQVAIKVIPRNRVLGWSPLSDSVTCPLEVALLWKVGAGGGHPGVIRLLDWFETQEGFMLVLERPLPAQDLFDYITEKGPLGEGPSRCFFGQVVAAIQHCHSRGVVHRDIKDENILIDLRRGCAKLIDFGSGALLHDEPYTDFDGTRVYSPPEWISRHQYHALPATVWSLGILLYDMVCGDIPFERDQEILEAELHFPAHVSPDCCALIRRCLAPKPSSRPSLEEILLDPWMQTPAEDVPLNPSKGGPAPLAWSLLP

MAP kinase-interacting serine/threonine-protein kinase 2 (Homo sapiens), sequence (Q9HBH9 whole entry, looked up): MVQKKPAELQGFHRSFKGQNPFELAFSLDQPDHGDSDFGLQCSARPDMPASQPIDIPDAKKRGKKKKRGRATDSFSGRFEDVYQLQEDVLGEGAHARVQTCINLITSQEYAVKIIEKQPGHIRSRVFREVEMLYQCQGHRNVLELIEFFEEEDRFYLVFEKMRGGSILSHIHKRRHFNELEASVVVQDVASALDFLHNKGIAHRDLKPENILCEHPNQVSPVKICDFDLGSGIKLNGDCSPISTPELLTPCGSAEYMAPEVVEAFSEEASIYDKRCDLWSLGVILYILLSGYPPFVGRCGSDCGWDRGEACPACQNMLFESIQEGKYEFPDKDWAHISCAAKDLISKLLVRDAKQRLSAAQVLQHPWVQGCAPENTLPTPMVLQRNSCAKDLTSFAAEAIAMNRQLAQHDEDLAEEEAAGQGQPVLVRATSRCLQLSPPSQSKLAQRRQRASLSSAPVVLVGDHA
PAS domain-containing serine/threonine-protein kinase (Homo sapiens), sequence (Q96RG2 whole entry, the tested form may be a part, canonical isoform): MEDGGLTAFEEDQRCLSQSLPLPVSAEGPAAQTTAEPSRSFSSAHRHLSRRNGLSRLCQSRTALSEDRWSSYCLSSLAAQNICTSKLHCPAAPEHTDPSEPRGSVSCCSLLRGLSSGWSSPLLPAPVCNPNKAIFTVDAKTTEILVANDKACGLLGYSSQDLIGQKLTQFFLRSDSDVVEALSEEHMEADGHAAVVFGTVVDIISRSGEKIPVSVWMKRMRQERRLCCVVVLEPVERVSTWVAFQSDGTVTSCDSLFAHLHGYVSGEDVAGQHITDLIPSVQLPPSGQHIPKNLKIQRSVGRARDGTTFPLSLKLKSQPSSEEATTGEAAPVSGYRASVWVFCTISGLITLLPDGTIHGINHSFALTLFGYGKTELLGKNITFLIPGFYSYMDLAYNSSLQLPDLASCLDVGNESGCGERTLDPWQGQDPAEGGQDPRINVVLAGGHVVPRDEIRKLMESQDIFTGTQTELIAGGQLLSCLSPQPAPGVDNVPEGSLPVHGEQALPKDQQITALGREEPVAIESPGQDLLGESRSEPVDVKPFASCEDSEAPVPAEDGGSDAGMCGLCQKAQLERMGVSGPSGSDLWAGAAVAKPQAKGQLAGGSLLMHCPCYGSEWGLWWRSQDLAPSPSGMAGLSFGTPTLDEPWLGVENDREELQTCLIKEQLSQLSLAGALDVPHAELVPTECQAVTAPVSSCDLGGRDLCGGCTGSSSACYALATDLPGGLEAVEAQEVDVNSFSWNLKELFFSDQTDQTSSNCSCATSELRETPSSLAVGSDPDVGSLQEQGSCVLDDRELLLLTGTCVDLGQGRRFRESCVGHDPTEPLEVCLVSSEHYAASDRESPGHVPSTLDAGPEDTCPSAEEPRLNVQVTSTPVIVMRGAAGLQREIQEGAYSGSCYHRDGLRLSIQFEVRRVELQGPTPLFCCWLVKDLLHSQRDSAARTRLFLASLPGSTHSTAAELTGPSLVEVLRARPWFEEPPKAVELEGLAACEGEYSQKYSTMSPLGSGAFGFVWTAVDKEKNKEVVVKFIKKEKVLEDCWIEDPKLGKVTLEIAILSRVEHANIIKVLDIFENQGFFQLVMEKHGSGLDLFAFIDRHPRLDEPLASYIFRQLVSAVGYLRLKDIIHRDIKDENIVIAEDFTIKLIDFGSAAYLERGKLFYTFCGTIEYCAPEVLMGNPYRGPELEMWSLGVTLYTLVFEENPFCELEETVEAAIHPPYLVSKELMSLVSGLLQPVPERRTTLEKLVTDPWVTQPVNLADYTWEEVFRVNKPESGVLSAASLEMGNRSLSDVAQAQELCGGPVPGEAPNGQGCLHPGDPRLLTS
Phosphorylase b kinase gamma catalytic chain, skeletal muscle/heart isoform (Homo sapiens), sequence (Q16816 whole entry, looked up, canonical isoform): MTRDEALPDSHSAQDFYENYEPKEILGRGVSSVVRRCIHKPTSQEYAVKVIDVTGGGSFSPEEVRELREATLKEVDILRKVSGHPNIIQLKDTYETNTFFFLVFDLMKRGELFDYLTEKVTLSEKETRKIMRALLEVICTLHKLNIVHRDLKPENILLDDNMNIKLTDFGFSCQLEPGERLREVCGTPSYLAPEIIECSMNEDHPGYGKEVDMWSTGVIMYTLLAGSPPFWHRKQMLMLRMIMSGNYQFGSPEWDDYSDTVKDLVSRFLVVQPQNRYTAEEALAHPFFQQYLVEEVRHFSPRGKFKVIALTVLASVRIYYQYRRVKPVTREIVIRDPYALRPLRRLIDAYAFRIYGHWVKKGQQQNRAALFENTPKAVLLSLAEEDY
Serine/threonine-protein kinase MARK2 (Homo sapiens), sequence (Q7KZI7 whole entry, the tested form may be a part): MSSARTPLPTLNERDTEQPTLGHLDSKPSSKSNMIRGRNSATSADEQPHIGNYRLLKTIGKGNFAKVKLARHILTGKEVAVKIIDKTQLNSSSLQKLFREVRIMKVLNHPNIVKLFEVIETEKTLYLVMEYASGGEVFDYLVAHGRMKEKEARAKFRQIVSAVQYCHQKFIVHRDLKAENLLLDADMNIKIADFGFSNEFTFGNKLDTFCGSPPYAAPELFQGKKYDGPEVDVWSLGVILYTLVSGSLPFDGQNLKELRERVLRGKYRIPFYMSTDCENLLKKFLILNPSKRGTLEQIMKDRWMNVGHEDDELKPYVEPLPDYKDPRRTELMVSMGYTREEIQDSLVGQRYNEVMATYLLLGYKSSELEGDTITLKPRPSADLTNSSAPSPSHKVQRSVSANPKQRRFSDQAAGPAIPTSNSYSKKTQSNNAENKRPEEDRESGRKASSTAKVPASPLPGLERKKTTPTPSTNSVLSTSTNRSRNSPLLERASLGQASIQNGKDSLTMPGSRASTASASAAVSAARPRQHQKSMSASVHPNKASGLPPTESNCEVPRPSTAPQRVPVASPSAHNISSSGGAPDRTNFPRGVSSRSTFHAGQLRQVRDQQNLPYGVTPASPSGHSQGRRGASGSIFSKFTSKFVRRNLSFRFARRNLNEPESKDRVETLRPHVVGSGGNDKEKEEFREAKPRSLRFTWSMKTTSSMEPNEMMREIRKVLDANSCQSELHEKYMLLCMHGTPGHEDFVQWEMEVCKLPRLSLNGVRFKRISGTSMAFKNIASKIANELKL
MAP/microtubule affinity-regulating kinase 3 (Homo sapiens), sequence (P27448 whole entry, looked up): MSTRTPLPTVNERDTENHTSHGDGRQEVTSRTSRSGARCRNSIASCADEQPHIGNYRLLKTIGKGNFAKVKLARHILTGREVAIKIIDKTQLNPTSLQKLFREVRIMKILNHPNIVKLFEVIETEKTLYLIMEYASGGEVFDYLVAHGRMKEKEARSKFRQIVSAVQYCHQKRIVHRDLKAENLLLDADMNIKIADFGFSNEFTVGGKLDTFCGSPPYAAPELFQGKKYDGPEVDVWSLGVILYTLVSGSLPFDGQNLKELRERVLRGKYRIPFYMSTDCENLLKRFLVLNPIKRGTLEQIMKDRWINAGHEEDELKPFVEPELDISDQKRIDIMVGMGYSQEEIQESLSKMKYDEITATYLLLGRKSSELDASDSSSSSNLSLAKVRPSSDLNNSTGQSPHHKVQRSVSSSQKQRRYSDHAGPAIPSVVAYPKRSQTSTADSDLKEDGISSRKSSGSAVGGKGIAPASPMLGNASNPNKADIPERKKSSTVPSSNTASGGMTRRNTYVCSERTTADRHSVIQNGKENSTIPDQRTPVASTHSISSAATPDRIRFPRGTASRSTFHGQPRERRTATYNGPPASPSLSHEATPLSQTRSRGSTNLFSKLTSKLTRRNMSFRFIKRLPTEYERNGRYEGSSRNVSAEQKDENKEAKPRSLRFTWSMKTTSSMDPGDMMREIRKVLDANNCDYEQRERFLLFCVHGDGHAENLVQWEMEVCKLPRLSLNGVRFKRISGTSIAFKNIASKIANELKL
MAP kinase-interacting serine/threonine-protein kinase 1 (Homo sapiens), sequence (Q9BUB5 whole entry, looked up): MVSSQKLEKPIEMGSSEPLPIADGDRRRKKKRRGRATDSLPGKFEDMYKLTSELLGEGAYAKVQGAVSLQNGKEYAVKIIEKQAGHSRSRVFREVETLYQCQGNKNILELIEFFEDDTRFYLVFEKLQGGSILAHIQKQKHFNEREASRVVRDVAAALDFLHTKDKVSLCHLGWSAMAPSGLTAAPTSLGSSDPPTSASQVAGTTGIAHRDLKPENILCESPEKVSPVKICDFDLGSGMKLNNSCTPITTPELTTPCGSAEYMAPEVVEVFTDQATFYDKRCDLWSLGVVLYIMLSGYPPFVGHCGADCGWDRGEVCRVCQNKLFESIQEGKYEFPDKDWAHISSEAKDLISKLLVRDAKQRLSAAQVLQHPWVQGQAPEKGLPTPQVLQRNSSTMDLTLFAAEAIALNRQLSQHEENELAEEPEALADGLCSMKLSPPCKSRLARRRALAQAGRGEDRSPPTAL
Serine/threonine-protein kinase pim-1 (Homo sapiens), sequence (P11309 whole entry, looked up): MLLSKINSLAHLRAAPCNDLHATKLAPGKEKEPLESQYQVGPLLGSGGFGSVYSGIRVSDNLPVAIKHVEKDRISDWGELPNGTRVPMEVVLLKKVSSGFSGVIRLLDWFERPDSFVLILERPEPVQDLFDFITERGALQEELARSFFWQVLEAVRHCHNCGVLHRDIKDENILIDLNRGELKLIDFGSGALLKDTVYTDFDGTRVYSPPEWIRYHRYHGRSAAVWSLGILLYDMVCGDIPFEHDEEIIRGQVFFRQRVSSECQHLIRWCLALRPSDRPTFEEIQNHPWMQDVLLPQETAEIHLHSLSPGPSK

SMILES	inhibition [1]	inhibition [2]	inhibition [3]	inhibition [4]	inhibition [5]	inhibition [6]	inhibition [7]	inhibition [8]	inhibition [9]	inhibition [10]	inhibition [11]	inhibition [12]	inhibition [13]	inhibition [14]	inhibition [15]	inhibition [16]	inhibition [17]	inhibition [18]	inhibition [19]	inhibition [20]
Cc1ccc(C(=O)NC2CC2)cc1-c1ccc2[nH]ncc2c1	5.49%	1.68%	3.83%	-4.14%	-5.86%	-1.37%	-1.19%	0.44%	1.35%	2.15%	5.77%	1.24%	1.27%	-0.37%	1.36%	-5.73%	-5.52%	1.72%	4.32%	0.52%
CN1CCN(C(=O)c2ccc(NC(=O)Nc3ccc(N(C)c4ccnc(Nc5ccc(CS(C)(=O)=O)cc5)n4)cc3)cc2)CC1	20.3%	2.48%	17.1%	0.8%	13.2%	2.8%	13.1%	5.75%	33.8%	0.98%	8.38%	-0.3%	0.27%	-1.64%	1.5%	2.03%	3.05%	0.58%	-0.28%	-0.2%
CCn1c(-c2nonc2N)nc2ccc(F)cc21	3.73%	2.45%	1.33%	1.93%	8.51%	3.42%	9.46%	2.9%	9.38%	2.57%	-0.64%	1.69%	0.49%	6.81%	7.3%	7.81%	12.6%	0.08%	1.85%	-0.12%
Cc1nc(-c2ccccc2)n2nc(NCCCN3CCOCC3)ncc12	4.15%	1.2%	2.72%	1.4%	1.29%	2.43%	4.9%	1.85%	3.34%	-0.89%	0.71%	0.65%	-0.06%	0.52%	4.26%	3.22%	3.98%	-0.82%	0.37%	0.19%
c1ccc(Cc2nc3ccc(Nc4ncnc5ccccc45)cc3[nH]2)cc1	3.72%	0.9%	2.17%	0.16%	7.57%	2.13%	5.06%	1.25%	5.19%	0.28%	2.19%	0.03%	0.27%	2.35%	4.75%	3.39%	4.89%	0.17%	0.7%	-0.72%
NS(=O)(=O)c1ccc(N/N=C2\C(=O)Nc3ccc(Cl)cc32)cc1	13.2%	2.09%	11.2%	3.75%	8.5%	2.08%	10.1%	1.59%	5.65%	0.41%	6.16%	0.76%	1.52%	0.25%	14.3%	5.9%	8.4%	1.22%	2.42%	-0.27%
